Only some compounds are listed: those with a hit (about 3.5% of all), similar ones and a draw of the others.
UGM FP inh: M. tuberculosis UGM enzyme inhibitors, primary screen, biochemical, fluorescence polarization, single point | UDP-galactopyranose mutase (Mycobacterium tuberculosis (strain ATCC 25618 / H37Rv)), … | purified UGM, fluorescence polarization probe displacement | inhibition, % at 10 µM | 320,000 tested, 0.06% active | AID 504406, 2011; in the data active = inhibition above about 10%, passing the limit was not always enough
GDH-TPI counter-1: GDH-TPI coupling enzyme inhibitors, primary screen, artefact control for M. tuberculosis FBA inhibitor project, biochemical, absorbance, full deck. 360,000 tested, 1.2% active. GDH-TPI coupled enzyme counterscreen, NADH absorbance. inhibition, % at 4.8 µM. AID 588335, 2011; in the data active = inhibition above about 30%
Mtb FBA inh: Mtb FBA enzyme inhibitors, primary screen, biochemical, fluorescence, strain H37Rv; AID 588726, 2011; 360,000 tested, 2.3% active; Fructose-bisphosphate aldolase (Mycobacterium tuberculosis (strain ATCC 25618 / H37Rv)), …; purified M. tuberculosis FBA, fluorescence read-out; inhibition, % at 1 µM
Target sequence (P9WQA3 whole entry, looked up): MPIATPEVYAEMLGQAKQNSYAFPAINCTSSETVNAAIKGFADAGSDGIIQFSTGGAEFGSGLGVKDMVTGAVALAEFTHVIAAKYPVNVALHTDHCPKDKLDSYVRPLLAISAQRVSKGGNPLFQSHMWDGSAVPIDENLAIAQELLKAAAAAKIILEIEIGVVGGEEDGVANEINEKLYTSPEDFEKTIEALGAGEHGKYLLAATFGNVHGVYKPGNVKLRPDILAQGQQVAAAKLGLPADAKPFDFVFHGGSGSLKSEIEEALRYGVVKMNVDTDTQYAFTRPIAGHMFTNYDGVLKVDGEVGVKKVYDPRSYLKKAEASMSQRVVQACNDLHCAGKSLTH
Rv3671c protease: Rv3671c serine protease inhibitors, primary screen, biochemical, fluorescence polarization, M. tuberculosis H37Rv; inhibition, % at 5.96 µM; 320,000 tested, 0.048% active; in the data active = inhibition above about 38%;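 note: extracellular domain of Rv3671c used as enzyme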
Mtb FBA confirm: M. tuberculosis aldolase blockers, biochemical, fluorescence, strain H37Rv, confirmation; shares compounds with Mtb FBA inh; purified M. tuberculosis FBA, fluorescence read-out; inhibition, % at 1 µM; 5,600 tested, 78% active; AID 651616, 2012
GDH-TPI counter-2: GDH-TPI coupling enzyme inhibitors, artefact control for M. tuberculosis FBA inhibitor project, biochemical, fluorescence, high throughput. shares compounds with Mtb FBA inh. GDH-TPI coupled enzyme counterscreen. inhibition, % at 1 µM. 5,600 tested, 81% active. AID 652141, 2013; in the data active = inhibition above about 10%
A number is an active result; – = inactive; · = no result shown; + = active, no number. Cut-off read from the data, not from the text of the source, unless noted: active = inhibition above about 27%; inactive = the rest.

SMILES	UGM FP inh	GDH-TPI counter-1	Mtb FBA inh	Rv3671c protease	Mtb FBA confirm	GDH-TPI counter-2
COc1ccccc1N/N=C/c1c(CO)cnc(C)c1O	–	–	–	–	·	·
COc1cc2[nH]c(=S)nc(NCC3CCCO3)c2cc1OC (configuration not stated)	–	–	75	–	83	61
CC(=O)NS(=O)(=O)c1ccc(NC(=O)C(C)NS(=O)(=O)/C=C/c2ccccc2)cc1 (configuration not stated)	–	–	–	–	·	·
COc1cccc2[nH]c(C(=O)NCc3ccccc3)cc12	–	–	68.3	–	74.5	72.6
COc1ccc(C2CC(=O)Oc3c2c(=O)n(C)c2ccccc32)c(OC)c1OC (configuration not stated)	–	–	37	–	–	–
CC(=O)N1CCN(c2cc3c(cc2F)c(=O)c(C(=O)O)cn3C2CC2)CC1	–	–	30.2	–	186.8	139.6
Cc1cc(=O)oc2cc(NC(=O)c3cccc(S(C)(=O)=O)c3)ccc12	–	–	34	–	79	62
Cn1c(COc2ccccc2Br)nc2ccccc21	–	–	–	–	·	·
Cc1c(C)c2ccc(OCC(=O)NCCCN3CCCC3=O)cc2oc1=O	–	–	87	–	56	46
COc1cc2oc(=O)c(CC(=O)N3C[C@H]4C[C@@H](C3)c3cccc(=O)n3C4)c(C)c2cc1Cl	·	–	44.9	·	35.0	28.3
CN1CCN(c2ccc(S(=O)(=O)N3CCOCC3)cc2NC(=O)COc2ccc(C#N)cc2)CC1	·	–	–	·	·	·
CC(C)Cn1c(/C=C/c2ccccc2)nc2ccccc21	–	39	78	–	92	67
Cc1ccc(S(=O)(=O)c2cc3c(=O)n4cccc(C)c4nc3n(Cc3ccncc3)c2=N)cc1	–	–	–	–	·	·
O=C(NCc1ccco1)c1ccccc1O	–	–	–	·	·	·
O=[N+]([O-])c1ccc(N2CCCC2)c([N+](=O)[O-])c1	·	–	29	·	182	123
Cc1cc(OCC(=O)N2C[C@H]3C[C@@H](C2)c2cccc(=O)n2C3)c2c(C)cc(=O)oc2c1	–	–	34	–	+	+
C=CC[C@H](CC(=O)N[C@H](CO)Cc1ccccc1)C(=O)N[C@@H](COC(=O)[C@H](CC=C)CC(=O)OC(C)(C)C)Cc1c[nH]c2ccccc12	–	–	–	–	·	·
CC(/C=N/NC(=O)c1cc(-c2ccncc2)nc2ccccc12)=C\c1ccco1	–	–	–	–	·	·
Cc1cc(=O)oc2cc(NC(=O)c3cccc(S(=O)(=O)N(C)C)c3)ccc12	–	–	–	–	·	·
Cc1cc(NS(=O)(=O)c2c(C(=O)N3CCOCC3)c(C)n(C)c2C)ccc1Br	–	–	–	–	·	·
Nc1ccccc1C(=O)NCc1ccco1	–	–	52	·	83	59
c1ccc(SCc2cn3cccnc3n2)nc1	–	–	74	–	65	39
Cc1c(C)c2cc(Cl)c(O)c(CN3CCCCC3)c2oc1=O	–	·	·	–	·	·
COc1ccc(-c2nc3ccc(C)cn3c2Cc2ccsc2)cc1OC	·	·	52	·	116	73
N=c1c(C(=O)NC2CCCCC2)cc2c(=O)n3ccccc3nc2n1Cc1ccc(F)cc1	–	–	40	–	70	51
SMILES	UGM FP inh	GDH-TPI counter-1	Mtb FBA inh	Rv3671c protease	Mtb FBA confirm	GDH-TPI counter-2
Cc1ccc(S(=O)(=O)NN=CC2(c3ccccc3)CC2)cc1	·	–	–	·	·	·
COc1ccccc1-c1nc(S(=O)(=O)c2ccccc2)c(N2CCOCC2)o1	–	–	–	–	·	·
Cc1nc2c(=O)n(C)c(=O)n(C)c2nc1Cl	–	–	39.0	–	63.2	44.0
Cc1ccc(CNc2oc(C)nc2C#N)cc1	–	–	–	–	·	·
COc1ccc(OC)c(-c2csc(N3CCC(c4ccccc4)CC3)n2)c1	–	–	–	–	·	·
COCCNC(=O)C1(C)CCCN(C(=O)c2cc(C)oc2C)C1 (configuration not stated)	·	–	–	·	·	·
CCN(CCCNC(=O)c1cc2c(-c3cccc(OC)c3)nn(C)c2s1)Cc1ccccc1	–	–	53	–	39	43
O=C(Nc1ccccc1)OCCc1ccccn1	·	–	–	·	·	·
COc1cccc(-c2ccc(C#N)c(=O)[nH]2)c1	–	–	111	–	+	+
Cc1c(C(=O)NCc2ccc(C#N)cc2)sc(=O)n1Cc1ccccn1	·	–	–	·	·	·
O=C(CN(Cc1ccc(Cl)cc1)S(=O)(=O)c1ccccc1)NCC1CCCO1 (configuration not stated)	–	–	–	–	·	·
CCN(C(=O)c1cc2c(=O)n3cccc(C)c3nc2n1CCCOC)C1CCCCC1	–	–	38	–	103	85
CCOC(=O)c1cc2c(=O)n3ccccc3nc2n(CCOC)c1=NC(=O)c1c(-c2c(F)cccc2Cl)noc1C	–	37	49	–	178	166
COc1ccc(-n2c(=S)[nH]c3cc(C(=O)N4CCN(c5ccccc5)CC4)ccc3c2=O)c(OC)c1	–	–	–	–	·	·
Cc1ccc(N=C2NC(=O)CS2)cc1C	–	–	–	–	·	·
Cc1ccc(-n2c(-c3ccco3)nc3nc4ccccc4nc32)cc1F	–	–	33	–	77	62
CCC(=O)N(CCc1ccccc1)Cc1cc2cc3c(cc2[nH]c1=O)OCO3	–	–	40	–	36	26
COCCCn1c(C(=O)NCCN2CCOCC2)cc2c(=O)n3cccc(C)c3nc21	–	–	78	–	+	161
COc1cccc(/C=C/c2nc(S(=O)(=O)c3ccccc3)c(N(C)C)o2)c1	–	–	47	–	58	44
CC1(C(=O)Nc2cccc(Oc3ccccc3)c2)Cc2c(-c3ccc4c(c3)OCO4)ccnc2O1 (configuration not stated)	·	–	–	·	·	·
Cc1ccc(C(=O)O/N=C(\N)c2ccccn2)cc1	–	–	–	–	·	·
Cc1nc(SCc2nc3c(O)cccc3[nH]2)c2oc3ccccc3c2n1	–	–	–	–	·	·
Cc1cccn2c(=O)c3cc(C(=O)NC4CCCCC4)c(=N)n(Cc4ccccc4)c3nc12	–	–	62	–	103	89

Screens: PubChem, several laboratories
